Test results published in PubChem BioAssay AID372 (MTDP, 2006).
Among all 100,000 compounds or so, about 770 (0.77%) were called active. Many of the other results were omitted from the sample, so actives are more common in it than they were. Unmarked numbers belong to inactive results. Rule as the data show it: active = inhibition above about 50%; inactive = the rest.

The molecules below were run against Gag-Pol polyprotein (Human immunodeficiency virus type 1 group M subtype B (isolate HXB2)) (UniProt P04585) (assay: RNase H inhibition, HIV 1 Gag Pol polyprotein, FRET biochemical assay, screening (AID 372)). Conditions: HIV-1 RT RNase H, FRET RNA/DNA substrate fluorescence; at 10 µM; active compounds read high.

Compound | inhibition
O=C(O)c1ccc(C(=O)Nc2ccccc2Br)c(C(=O)O)c1 | 54% (active)
CC1=C(C#N)C(=O)NC(=O)/C1=C\c1ccc(-c2cc(C)c(C)cc2[N+](=O)[O-])o1 | 56% (active)
O=c1oc2cc(OCc3c(F)cccc3Cl)ccc2cc1-c1ccccn1 | 8%
C=CCc1cccc2cc(C(=O)Nc3ccccc3)c(=O)oc12 | 12%
C=CCN1C(=O)/C(=C/c2cc(C)n(-c3ccc(C(=O)O)cc3C)c2C)C(=O)NC1=S | 6%
COc1ccc2oc(=O)c(C(=O)Nc3cccc(Cl)c3)cc2c1 | 5%
O=C(Nc1ccc(Cl)c(Cl)c1)OCCOc1ccccc1Cl | 48%
C=CCc1cccc2cc(C(=O)NNC(=O)c3ccc(OC)cc3)c(=O)oc12 | 1%
O=C(Nc1ccc(-c2cc3ccccc3oc2=O)cc1)c1ccc(Cl)c(Cl)c1 | 0%
CCOc1ccccc1OCCOc1cccc(Br)c1 | 3%
COc1ccc(OC)c(NC(=O)COc2ccc(Cl)c(C)c2)c1 | 15%
O=C1NC(=S)S/C1=C\c1ccc(OS(=O)(=O)c2cccc([N+](=O)[O-])c2)cc1 | 31%
COC(=O)c1cc(C(=O)NC2CCSC2=O)cc([N+](=O)[O-])c1 (stereo not given) | 10%
O=C(c1ccccc1)c1ccc(O)c(O)c1 | 60% (active)
COc1ccc2oc(=O)c(-c3nnc(Nc4ccccc4C)s3)cc2c1 | 10%
C=C(C)C(C)(C#CCN1CCCCC1)OC(C)=O (stereo not given) | 8%
O=C(Nc1cccc(-c2nc3cc(Cl)ccc3o2)c1)c1cccc(F)c1 | 21%
O=C(COc1ccccc1Br)Nc1ccc(Cl)c(Cl)c1 | 20%
Cc1ccc2oc(-c3ccc(NC(=O)c4ccc(Br)cc4)cc3)nc2c1 | 55% (active)
Cc1cccc(-n2c(C)cc(/C=N/NC(N)=O)c2C)c1 | 29%
O=C(CSc1nc2ccccc2s1)Nc1ccc(F)c(Cl)c1 | 23%
COCCOC(=O)c1ccc(NC(=O)C(C)Oc2ccc(Cl)cc2C)cc1 (stereo not given) | 11%
CC(C)(C)c1cc(C(=O)Nc2nsc(-c3ccccc3)n2)cc(C(C)(C)C)c1 | 7%
COc1cccc2cc(C(=O)O)c(=O)oc12 | 6%
CC(NC(=O)CSc1nnc(-c2cccc(F)c2)n1-c1ccccc1)c1ccccc1 (stereo not given) | 15%
COc1cc(/C=N/n2c(-c3ccc(C)cc3)n[nH]c2=S)ccc1O | 8%
O=C(CSc1nc2sc3c(c2c(=O)n1-c1ccc(Cl)cc1)CCCC3)c1ccccc1 | 13%
O=C(Nc1nnc(Cc2ccc(Cl)cc2Cl)s1)Nc1ccc(Cl)cc1Cl | 66% (active)
COc1cc(C(=O)O)c(-n2c(C)ccc2C)cc1OC | 13%
Cc1ccc(C(=O)NC(=S)Nc2ccc3oc(-c4ccc(Cl)cc4)nc3c2)cc1C | 8%
